# Compound activity (PubChem BioAssay)
# SK-BR-3 tox 24h: SK-BR-3 proliferation inhibitors, primary screen, cell-based, human, 24 h. actives 0.47% (n = 41,000). viability, % at 10 µM. SK-BR-3 viability, CellTiter-Glo ATP luminescence; active compounds read low. AID 847, 2007;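 active means viability at or below the median of all test compounds minus 3 SD, in both replicates if run twice, cut at about 45% in these data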;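 further: 100% = median untreated cell wells and 0% = median positive control drug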
# BAP1 block: inhibitors of BAP1 deubiquitinase, primary screen, biochemical, Ub-AMC fluorescence, kinetic; recombinant BAP1, Ub-AMC hydrolysis fluorescence kinetic; active compounds read low; calls only at 20 µM; actives 0.48% (n = 72,000); AID 436, 2006;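 active means activity remaining at or below 50% of control, provided the compound also passes the data quality filters; inactive means the rest, including low values that fail the filters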;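 further: 100% = DMSO wells rate and 0% = substrate alone blank rate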
# Target sequence (Q92560 whole entry, looked up): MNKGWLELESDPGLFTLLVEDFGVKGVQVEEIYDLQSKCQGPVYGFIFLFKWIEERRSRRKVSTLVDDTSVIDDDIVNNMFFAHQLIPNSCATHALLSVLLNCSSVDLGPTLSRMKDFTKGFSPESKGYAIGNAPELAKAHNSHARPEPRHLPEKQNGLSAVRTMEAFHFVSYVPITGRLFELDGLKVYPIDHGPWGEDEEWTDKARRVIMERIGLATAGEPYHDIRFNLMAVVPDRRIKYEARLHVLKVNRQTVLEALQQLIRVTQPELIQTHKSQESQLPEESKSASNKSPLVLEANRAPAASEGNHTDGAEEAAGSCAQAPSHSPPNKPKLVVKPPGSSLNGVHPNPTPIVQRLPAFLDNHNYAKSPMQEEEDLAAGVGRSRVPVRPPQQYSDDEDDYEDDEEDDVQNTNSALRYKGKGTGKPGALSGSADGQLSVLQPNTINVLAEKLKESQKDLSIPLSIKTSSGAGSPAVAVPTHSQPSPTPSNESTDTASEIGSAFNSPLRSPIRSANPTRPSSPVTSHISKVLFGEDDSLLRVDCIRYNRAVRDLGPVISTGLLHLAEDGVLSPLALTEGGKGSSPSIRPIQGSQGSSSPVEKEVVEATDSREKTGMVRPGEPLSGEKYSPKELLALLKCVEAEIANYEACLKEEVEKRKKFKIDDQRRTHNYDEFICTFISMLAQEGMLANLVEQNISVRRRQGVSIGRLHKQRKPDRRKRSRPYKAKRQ
# E coli RNAP: E. coli RNAP inhibitors, biochemical. DNA-directed RNA polymerase subunit beta (Escherichia coli (strain K12)), P0A8V2. E. coli RNA polymerase, fluorescence transcription assay. inhibition, %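 (tested at 10 µM)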. actives 0.2% (n = 62,000). AID 559, 2006; in the data active means inhibition above about 20%;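 further: 0% = enzyme without compound and 100% = no enzyme blank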
# HER2 expr 66K: inhibitors of Her2 protein expression, primary screen, SKBR-3 cells, AlphaScreen, 66K library | Receptor tyrosine-protein kinase erbB-2 (Homo sapiens), P04626 | SKBR-3 HER2 protein level, 18-24 h; active compounds read low | HER2 level % of control, % at 10 µM | actives 0.69% (n = 65,000);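 active means HER2 level under 5% of the carrier-only control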;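 further: 100% = DMSO carrier and 0% = 500 nM PU-H71 HSP90 inhibitor; lower value means stronger loss of Her2 protein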
# TNAP act DEA: human TNAP enzyme activators, primary screen, biochemical, luminescent, intermediate phosphate acceptor level; Alkaline phosphatase, tissue-nonspecific isozyme (Homo sapiens), P05186; purified TNAP, CDP-star luminescence, 100 mM DEA, 30 min; active compounds read high; scale: 0 levamisole-inhibited, 1 vehicle-only enzyme; activation factor at 20 µM; 64,000 tested, under 10 active; AID 813, 2007;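 active means activation factor of at least 2 at 20 µM, relative to controls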
# BAP1 inh confirm: BAP1 deubiquitinase inhibitors, hit retest, confirmation, orthogonal assay, biochemical, Ub-ethyl ester substrate, HPLC readout; shares compounds with BAP1 block; actives 8% (n = 310); AID 753, 2007; purified BAP1, Ub-ethyl ester hydrolysis; active compounds read low; % of control activity, % at 20 µM;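 active means percent of control activity at or below 60%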
# Numbers without * were called inactive; i = inactive; / = no result shown; + = active, no number. Most compounds without a hit are left out; they make up all but 1.4% or so of the library.
SMILES,SK-BR-3 tox 24h,BAP1 block,E coli RNAP,HER2 expr 66K,TNAP act DEA,others
COc1ccc(CNCCc2ccc(F)cc2)c(OC)c1C,/,i,/,/,/,
C=CCn1c(O)c(C(C)=NCc2cc(OC)cc(OC)c2)c(=O)[nH]c1=O,38*,i,7,72,0.9,
CCCCn1c(O)c(C(CC)=NCCCN(C)C)c(=O)[nH]c1=O,127,i,21*,140,0.8,
COc1ccc(C2(CN)CCCCC2)cc1OC,/,i,/,/,/,
Cc1ccc(-n2c(C=Cc3cccnc3)nc3ccccc3c2=O)cc1,/,i,/,/,/,
CCCCCn1c(=O)c(C(=O)Nc2ccncc2)c(O)c2ccccc21,115,+,8,22,0.9,
Nc1c(C(=O)NCCc2ccccc2)c2nc3ccccc3nc2n1CCN1CCOCC1,2.9*,i,-8,-5.1*,0.9,
Cn1ncnc2c(=O)n(C)c(=O)nc1-2,5.5*,i,1,1.0*,1,
O=C(Cc1ccccc1)N1CCN(C2CCCC2)CC1,88,i,1,120,1,
C[C@@]1(CO)[C@H](O)CC[C@@]2(C)[C@H]1CC[C@H]1C[C@@H]3C[C@@]12CC[C@]3(O)CO,126,i,12,-15*,0.8,
COc1cc(C(=O)Nc2ccc([N+](=O)[O-])cc2C(=O)c2ccccc2)cc(OC)c1OC,/,i,/,/,/,
N=C(N)c1c(O)n(C2CCCCC2)c(=O)n(C2CCCCC2)c1=O,2.8*,i,9,-6.5*,0.9,
CCCCCn1c(=O)c(C(=O)NCc2ccncc2)c(O)c2ccccc21,103,/,6,54,0.9,
Clc1ccc(C(Cl)(Cl)Cl)c(Cl)n1,/,i,/,/,/,
Cc1ccc(NC(=O)CCC(=O)Nc2ccc(Cl)cc2C(=O)c2ccccc2)cc1,/,i,/,/,/,
CCCCCCn1c(=O)c(C(=O)Nc2c(C)n(C)n(-c3ccccc3)c2=O)c(O)c2ccccc21,102,+,4,93,1,BAP1 inh confirm=95
O=C(COc1ccccc1)N1CCN(C2CCCC2)CC1,110,i,-5,-4.8*,1,
CCCCn1c(O)c(C(C)=NCCCN(C)C)c(=O)[nH]c1=O,81,i,-4,104,0.9,
Cc1cccc(C)c1NC1=NCCCS1,/,i,4,-9.3*,0.9,
O=C(NC1(C(F)(F)F)Oc2ccc(Cl)cc2O1)N1CCC2(CC1)OCCO2 (stereo not given),65,i,22*,178,0.9,
COc1ccc(-n2nnnc2C2(N3CCOCC3)CCCCC2)cc1,/,i,/,/,/,
